19 compounds from PubChem BioAssay (NCATS) can be followed below.

Records with an inconclusive call do not appear. Unmarked numbers belong to inactive results. Active and inactive are the calls of the source. The call rests on the fitted dose curve; in most records, active means well fitted inhibition curve with a large enough effect; inconclusive means small, poorly fitted or top-dose-only effect; inactive means flat fitted curve, though single readings scatter.

Holding throughout (experiment): Cytotoxic Profiling of Annotated Libraries Using Quantitative High-Throughput Screening (AID 1296008); further: nearly all actives have a fitted effect of over 60% in size
Settings in all cases: Five cell lines viability, CellTiter-Glo ATP luminescence, 48-72 h; max response: active compounds read low
In general terms: In ATP-based viability assays light output follows the ATP content of the culture.

The test system of one assay is CRL-7250. An outline of the steps:
(§1)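 Compounds were pin-transferred onto cells and incubated 48 or 72 hr at 37 degree Celsius, 95% humidity. CellTiter-Glo was added, plates sat 10 min at room temperature, then ATP-coupled luminescence was imaged as the viability read-out.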

Another assay deals with HEK293. In outline:
as §1

The next assay deals with HaCat. In outline:
as §1

The subject of a further assay is KB-3-1. An outline of the steps: as §1
The test system of the next assay is NIH3T3. In outline: as §1
On the % scale 0 is the no-effect control and ±100 the full control effect; potency means the concentration at half of the fitted maximal effect.

As for `O=C1NC(Cc2c[nH]c3ccccc23)C(=O)NC1Cc1cnc[nH]1` (stereo not given), the compound was called inactive with CRL-7250, in the assay on HaCat and in the assay with KB-3-1. Moreover, the max response in the assay with HEK293 was -5.57%; in the assay on NIH3T3, 3.67%.

Turning to `CC[C@H]1OC(=O)[C@H](C)[C@@H](O[C@H]2C[C@@](C)(OC)[C@@H](O)[C@H](C)O2)[C@H](C)[C@@H](O[C@@H]2O[C@H](C)C[C@H](N(C)C)[C@H]2O)[C@](C)(O)C[C@@H](C)C(=O)[C@H](C)[C@H]2OC(=O)O[C@@]21C`, the max response was 0.0016% in the assay with CRL-7250; -4.98% in the assay with HEK293; -4.77% in the assay on HaCat; 7.84% with KB-3-1; 3.61% with NIH3T3.

For the compound `CC1(C)CC2=C3C=CC4C5(C)CCC(O)C(C)(C)C5CCC4(C)C3(C)CCC2(C)C(O)C1` (stereo not given), the max response with CRL-7250 was -3.63%; with HEK293 it was -1.33%; with HaCat it was -3.58%; in the assay with KB-3-1, -4.92%; with NIH3T3 it was -2.26%.

`CCC(CC)C(=O)Nc1sc2c(c1C#N)CCC(C(C)(C)CC)C2` (stereo not given): the outcome in the assay with CRL-7250 was inactive. The Potency with HEK293 is 23.1 µM (active). The max response with HaCat is 1.75%; in the assay with KB-3-1, -9.22%; in the assay on NIH3T3, 3.55%.

For the compound `CC(=O)OC1C(OC(=O)c2ccccc2)C2C(C)(C)CC(=O)CC2(C)C23CCC(C)(C2)C(O)CC13` (stereo not given), the max response with CRL-7250 was -5.07%; in the assay with HEK293, -15.7%; with HaCat, 1.97%; in the assay with KB-3-1, -13.9%; with NIH3T3 it was -5.55%.

Take `CCc1ccc(Cc2ccc3c(c2)[C@]2(OC3)O[C@H](CO)[C@@H](O)[C@H](O)[C@H]2O)cc1`: the outcome in the assay on CRL-7250 was inactive. Besides, the max response was -3.78% in the assay on HEK293, 3.62% in the assay with HaCat, -4.58% in the assay with KB-3-1 and 1.11% with NIH3T3.

Take `Cc1cc(Cl)ccc1COc1ccnn1-c1cc(C(=O)O)ccn1`: the max response with CRL-7250 is 0.791%; in the assay on HEK293, -13.3%; with HaCat, -5.14%; with NIH3T3, 0.276%. Also, the call in the assay on KB-3-1 was inactive.

Consider `C=C(C(=O)O)[C@H]1C[C@]2(C)[C@@H](O)CC[C@]23O[C@H]1C[C@@H]3C`, for which the max response was -8.76% in the assay with CRL-7250, -6.98% in the assay on HEK293 and -13.7% in the assay with NIH3T3. Moreover, the compound was classed as inactive with HaCat and with KB-3-1.

As for `C=C(C(=O)O)[C@@H]1CC[C@@]2(C)CC[C@H](O)[C@@]2(C(C)=O)C1`, in the assay on CRL-7250, the compound was classed as inactive. The max response is -2.38% in the assay with HEK293, -0.694% in the assay on HaCat, 2.3% in the assay on KB-3-1 and -3.95% in the assay on NIH3T3.

With `COc1cc(C(=O)O)ccc1OC1OC(CO)C(O)C(O)C1O` (stereo not given), the compound was called inactive with CRL-7250 and in the assay on KB-3-1. The figures for the max response with HEK293, in the assay with HaCat and in the assay with NIH3T3 were -3.87%, 0.774% and -5.21%, respectively.

On to `CC1(C)CCC2(C(=O)OC3OCC(O)C(O)C3O)CCC3(C)C(=CCC4C5(C)CC(O)C(OC6OC(COC7OCC(O)C(O)C7O)C(O)C(O)C6O)C(C)(C)C5CCC43C)C2C1` (stereo not given), for which the max response is 1.81% with CRL-7250, -7.77% in the assay with HEK293, 2.92% in the assay on HaCat and -1.51% with NIH3T3. Further, the call in the assay with KB-3-1 was inactive.

For the compound `COC(=O)C(C)C1CCC2(C)C(=O)C=CC(C)(O)C2C1O` (stereo not given), the compound was classed as inactive with CRL-7250 and with KB-3-1. In addition, the max response with HEK293 was -6.36%; with HaCat, 4.7%; in the assay on NIH3T3, 2.97%.

As to `O=C(NCc1ccccn1)Nc1nnc(-c2ccco2)o1`, the max response in the assay with CRL-7250 was 0.451%; with HEK293, -0.62%; with HaCat, 1.95%; in the assay on KB-3-1, 3.97%; with NIH3T3, 3.06%.

For the compound `O=C(NCc1ccc(F)cc1)C(=O)c1c[nH]c2ccccc12`, the outcome with CRL-7250 was inactive. In addition, the max response is -9.93% in the assay on HEK293, -19.7% in the assay with HaCat, -9.55% with KB-3-1 and -16.4% with NIH3T3.

Turning to `O=S(=O)(c1ccccc1)c1cnc2c(N3CCNCC3)cccc2c1`, the max response was 1.33% in the assay on CRL-7250, -8.82% with HEK293, 0.14% with KB-3-1 and -14.1% with NIH3T3. For the same compound, in the assay on HaCat, the outcome was inactive.

Consider `C=C(C(=O)OC)C1C(O)CC2(C)C(O)CCC(=O)C2C1O` (stereo not given), for which the max response was -16.1% in the assay on CRL-7250, -7.45% in the assay on HEK293, 2.14% with KB-3-1 and 3.84% in the assay on NIH3T3. Further, in the assay on HaCat, the compound was classed as inactive.

On to `C[C@@H]1O[C@@H](O[C@H]2[C@H](O)[C@@H](O)[C@H](OC3CCC4(C)C5CCC(C)(C(CO)OC6OC(CO)C(O)C(O)C6O)CC5=CCC4C3(C)C)O[C@@H]2CO)[C@H](O)[C@H](O)[C@H]1O` (stereo not given in full), for which the max response in the assay with CRL-7250 is 2.65%; with HEK293, 4.31%; in the assay with HaCat it was -0.0812%; with KB-3-1, 0.989%; with NIH3T3, 3.8%.

As for `CC(=O)OC1C[C@]2(C)C(O)CC(C)=C[C@H](OC(=O)c3ccc(O)cc3)C2[C@]1(O)C(C)C` (stereo not given in full), the max response in the assay on CRL-7250 was 1.7%; with HEK293, -3.03%; in the assay on HaCat, -0.241%; in the assay on KB-3-1, 4.36%; in the assay with NIH3T3, 3.62%.

Consider `COc1c2c(c(C)c3c1C(=O)OC3)O[C@@]1(C)CCC3(C(C)(C)O)OC(=O)CC[C@]3(C)[C@H]1C2` (stereo not given in full), for which the max response in the assay with CRL-7250 was -2.51%; with HEK293 it was -0.697%; with HaCat it was -17.1%; with NIH3T3, -21.1%. Further, in the assay on KB-3-1, the result was inactive.
